Only some compounds are listed: those with a hit (about 3% of all), similar ones and a draw of the others.
EWS-Fli block – EWS/Fli transcriptional activity inhibition; A673 NR0B1-luciferase reporter, viability-normalised; inhibition, % at 12.6 µM; 350,000 compounds, 0.67% hits;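 active means mean inhibition of at least 50% after viability correction, with every replicate also passing that limit; inconclusive means mean reaches 50% but only one of two replicates passes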;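 further: firefly luciferase signal divided by Alamar Blue viability fluorescence both relative to DMSO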
TRPM1 prom inh – reduces MITF-dependent TRPM1 promoter luciferase signal | SK-MEL-5 TRPM1 promoter luciferase, 24 h | inhibition, % at 12.5 µM | 330,000 compounds, 0.83% hits | AID 488899;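 active means mean inhibition across replicates of 60% or more, whatever share of single replicates reaches that level; inconclusive means some that reach 60%, reason not given; inactive means mean inhibition across replicates below 60%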
Peg3 prom inh – reduces Peg3 promoter-driven luciferase expression in HeLa; HeLa PEG-Prom luciferase reporter, luminescence, overnight; inhibition, % at 20 µM; 360,000 compounds, 1.7% hits; AID 588405;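 active means inhibition of at least 50% at 20 µM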
Shn3 inh set2 – inhibitors of Schnurri-3 3'UTR reporter in osteoblasts; 360,000 compounds, 0.52% hits; AID 588674; inhibition, % at 12.5 µM; Clone20 osteoblast Shn3 3'UTR firefly luciferase, 24 h;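 active means mean inhibition of at least 75% with every replicate also reaching 75%; inconclusive means mean inhibition at least 75% but some replicate below; inactive means mean inhibition below 75%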
PAX8 reporter – PAX8 transcriptional activity inhibition | AID 652154 | RMG-I TPO-luciferase reporter, SteadyGlo, 24 h | inhibition, % at 12.6 µM | 360,000 compounds, 1.2% hits;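 active means mean replicate inhibition at least 60% with every replicate also reaching 60%; inconclusive means only one of the two criteria is met; inactive means mean below 60% and not all replicates reaching 60%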;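 further: luciferase light reporting Pax8 driven TPO promoter activity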
ABHD5 PLIN5 PPI – ABHD5-PLIN5 protein interaction inhibition; Q00G26+Q8WTS1; Split G. princeps luciferase complementation, luminescence, 4 h; inhibition, % at 4 µM; 360,000 compounds, 0.78% hits; AID 602281;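 active means inhibition above the mean inhibition across every tested compound plus 3 SD, cut at about 22% in these data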
Hits are given with their value; n = inactive; u = inconclusive; x = not tested or not shown.

SMILES	EWS-Fli block	TRPM1 prom inh	Peg3 prom inh	Shn3 inh set2	PAX8 reporter	ABHD5 PLIN5 PPI
COc1ccccc1C#Cc1ccc([C@H]2[C@@H](C#N)N(C(=O)C3CCC3)[C@H]2CO)cc1	n	x	x	x	64	x
COC(=O)C[C@H]1CC[C@@H]2[C@@H](COc3ccc(NC(=O)Nc4cccc(Cl)c4)cc3C(=O)N2C)O1	n	x	x	x	n	x
CC(C)C(N)c1csc(NC(=O)Nc2cccc(C(F)(F)F)c2)n1 (stereo not drawn)	n	x	97	n	n	n
Cc1ccc(S(=O)(=O)N(C)C[C@H]2OCCCC[C@H](C)Oc3ccc(NS(C)(=O)=O)cc3C(=O)N([C@@H](C)CO)C[C@H]2C)cc1	n	x	x	x	n	x
Cc1c(C(=O)N/N=C/c2cccc(O)c2)nnn1-c1nonc1N	x	n	n	n	n	n
CC(C)C[C@H]1CN=C(Nc2ccccc2)N1CC1CCCC1	n	n	n	n	n	n
COc1ccc(CCNC(=O)Nc2nc(C(N)Cc3ccccc3)cs2)cc1OC (stereo not drawn)	n	x	n	n	n	n
S=C1SCN(Cc2ccccc2)CN1Cc1ccccc1	n	n	n	n	n	n
N#C/C(C(=O)N1CCCCC1)=C1\Nc2ccccc2S1	x	n	n	n	x	n
CCCCC1Cc2[nH]c(=S)[nH]c(=O)c2C(c2ccc(Cl)cc2)O1 (stereo not drawn)	n	x	n	n	n	n
CC(C)c1ccc(NC(=O)Nc2nc(C(N)CCc3ccccc3)cs2)cc1 (stereo not drawn)	n	x	98	97	n	n
COc1ccc2c3c([nH]c2c1)[C@@H](CO)N(C(=O)CN1CCOCC1)CC31CCN(C(C)=O)CC1	n	x	x	x	x	x
Cc1ccc2cccc(NS(=O)(=O)c3ccccc3)c2n1	n	x	x	x	96	x
O=C1N(Cc2ccccc2)Cc2ccccc2[C@@H]2OC(c3ccc(OCCCO)cc3)=N[C@]12Cc1ccccc1	n	x	x	x	64	x
C[C@H]1CN([C@@H](C)CO)C(=O)c2cc(NC(=O)CCCCCC(=O)Nc3ccccc3N)ccc2O[C@@H]1CN(C)S(=O)(=O)c1ccccc1	n	x	x	x	n	x
CC(C)CCCCCCNC(=S)Nc1ccc(S(=O)(=O)N2CCOCC2)cc1	n	n	61.6	n	n	n
N=c1n(Cc2ccccc2)c2ccccc2n1CC(O)COc1ccc(Cl)cc1Cl (stereo not drawn)	61.5	98.3	103.5	92.2	93.4	n
COc1cc(OC)c(OC)cc1/C=C1\CCC(C2CCCC2)C1=O (stereo not drawn)	n	n	n	x	n	n
Oc1ccccc1N=Nc1nc(-c2ccccc2)c(-c2ccccc2)[nH]1	x	80	n	88	x	n
O=C(NCCCN1CCOCC1)c1ccc(-n2nc(C(F)(F)F)cc2-c2cccs2)cc1	x	n	55.4	n	n	n
COc1ccccc1NC(=O)Nc1nc(CC(=O)N2CCN(c3ccccc3F)CC2)cs1	n	n	52	n	n	n
CN(C)c1ccc(NC(=O)Nc2nc(C(N)C3CCCCC3)cs2)cc1 (stereo not drawn)	n	x	n	n	n	n
NC(CCc1ccccc1)c1csc(NC(=O)NCC2CCCCC2)n1 (stereo not drawn)	n	x	98	n	n	n
COc1cc(Cn2c3ccc(NC(=O)NCc4ccc(F)cc4)cc3c(=O)n2C)ccc1F	51	x	n	n	n	n
COc1ccc(/C=N/NC(=O)c2ccc3ccccc3c2)cc1OS(=O)(=O)c1ccc(NC(C)=O)cc1	x	n	62	n	x	n
SMILES	EWS-Fli block	TRPM1 prom inh	Peg3 prom inh	Shn3 inh set2	PAX8 reporter	ABHD5 PLIN5 PPI
N#Cc1cccc(-c2ccc3c(c2)[C@@H]2[C@@H](CCN2S(=O)(=O)c2ccc(F)cc2)[C@H](CO)N3)c1	n	x	x	x	n	x
COc1ccc(S(=O)(=O)N2CCCCN3[C@H](C2)[C@@H](c2ccc(C#CCC(C)C)cc2)[C@@H]3CO)cc1	n	x	x	x	n	x
CO[C@H]1CN(C)C(=O)c2ccc(NC(=O)Nc3cccc(F)c3)cc2OC[C@H](C)N(C)C[C@@H]1C	n	x	x	x	n	x
C[C@H]1CN([C@@H](C)CO)C(=O)c2cccc(NC(=O)Nc3ccc4c(c3)OCO4)c2O[C@@H]1CN(C)Cc1ccc(-c2ccccc2)cc1	n	x	x	x	x	x
CC(C)CC(N)c1csc(NC(=O)C(c2ccccc2)c2ccccc2)n1 (stereo not drawn)	n	x	95.0	n	n	n
O=C(Nc1ccc(N2CCN(C(=O)c3ccccc3)CC2)cc1)c1cc2ccccc2o1	x	69	72	n	x	n
COc1ccc(C(=O)N/N=C(\c2ccccc2)c2ccccn2)cc1	n	n	n	87	n	n
Nc1c(N(C(=O)Nc2ccc(Cl)c(Cl)c2)C2CCCC2)c(=O)[nH]c(=O)n1Cc1ccccc1	x	77	n	n	x	n
CC1=Nc2ccccc2/C1=C/c1c(C)[nH]c2ccccc12	x	n	91	n	x	n
C[C@@H]1CCCCO[C@H](CN(C)CC2CCCCC2)[C@@H](C)CN([C@H](C)CO)C(=O)c2cc(NC(=O)Nc3ccc(C(F)(F)F)cc3)ccc2O1	n	x	x	x	n	x
Cc1cc(C)n(-c2ccc3cccc(NS(C)(=O)=O)c3n2)n1	x	62	59	90	x	n
CN=c1scc(-c2ccc(F)cc2)n1/N=C/c1ccc(O)c(O)c1	n	68.4	n	88.9	66.4	n
COc1cccc(CN(C)C(=O)c2cccc(NC(=O)CC3SC(N4CCCCC4)=NC3=O)c2)c1OC (stereo not drawn)	n	n	n	n	n	n
C[C@H]1CN([C@@H](C)CO)C(=O)c2c(c3ccccc3n2C)-c2ccccc2CO[C@@H]1CN(C)S(=O)(=O)c1ccsc1	n	x	x	x	92	x
C[C@H](CO)N1C[C@H](C)[C@@H](CN(C)S(=O)(=O)c2cccs2)Oc2ccc(NC(=O)NC3CCCCC3)cc2CC1=O	n	x	x	x	n	x
CC(=O)O[C@@H]1[C@@]2(C)O[C@H]2CC[C@]23O[C@H]2[C@H](OC3=O)C2=C(C)C(=O)O[C@@]21O	n	n	n	n	n	23
COc1ccc(C)cc1NC(=O)CNC(c1ccccc1)c1ccc(C)cc1 (stereo not drawn)	55	n	n	n	n	n
COc1c(Cl)cnn(-c2ccc(C)cc2)c1=O	n	n	n	n	x	n
COc1ccc(/C=C2\Sc3ccc(C(=O)NCCN4CCCCCC4)cc3N(C)C2=O)cc1	n	63	n	n	n	n
CC(C)n1cc(CN2CCCC(C(=O)Nc3cccc(-c4cc5ccccc5[nH]4)c3)C2)cn1 (stereo not drawn)	n	n	97	n	n	n
Cc1ccc(C(=O)NC2(O)C(=O)c3ccccc3C2=O)cc1C	n	n	n	n	n	n
O=C1/C(=C/c2ccc(F)cc2)SC(=S)N1CC(=O)N1CCCCC1c1cccnc1 (stereo not drawn)	n	n	102.9	n	69.6	n
O=C(Nc1ccc2c(c1)[C@H]1C[C@@H](CC(=O)N3CCCCC3)O[C@H](CO)[C@H]1O2)NC1CCCCC1	n	x	x	x	n	x
O=C(OC[C@@H]1[C@H]2c3ccccc3OC1(CO)N=C1SCc3ccccc3CN12)c1ccccc1	n	x	x	x	n	x
